Results filed as inconclusive are left out. Where a call stands in place of a potency, no number is given. Unmarked numbers belong to inactive results. Active and inactive are the calls of the source. Calls follow the shape of the dose curve; as a rule, active = well fitted cell-killing curve with a large enough effect in the repeat runs; inconclusive = weak or mixed curves, or effect the other way; inactive = flat fitted curve, though single readings scatter.
Columns and labels:
[1] = cAMP Responsive Elements (CRE) small molecule antagonists, cell-based qHTS assay: qHTS cell viability counter screen (AID 2060913); also: nearly all actives have a fitted effect of over 40% in size
Procedure, shortened: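 Cytotoxicity read in the same wells as the CRE-bla HEK293T antagonist assay: after 3 h compound with 0.25 uM NKH477 final and 2 h beta-lactamase substrate, CellTiter-Glo luminescence measured.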

[2] = cAMP Responsive Elements (CRE) small molecule agonists, cell-based qHTS assay: qHTS cell viability counter screen (AID 2060914);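 also: viability read after 3 h of compound exposure; nearly all actives have a fitted effect of over 50% in size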
Procedure, shortened: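 Cells are seeded and incubated 18 h, treated with compounds in DMSO for 3 h, read for the bla reporter, then given CellTiter-Glo; luminescence is measured after 30 min at room temperature.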
Potency is read from the fitted curve at half-maximal effect.

Row | SMILES | Potency [1] | Potency [2] | viability change, negative = cytotoxic [1] | activity change, negative = cytotoxicity [2]
1 | NC(=O)C(c1ccccc1)(c1ccccc1)[C@@H]1CCN(CCc2ccc3c(c2)CCO3)C1 | inactive | inactive |  | 
2 | c1ccc2[nH]cnc2c1 | inactive | inactive |  | 
3 | NNC(=O)CCCCC(=O)NN | inactive | inactive |  | 
4 | CCCCC(=O)OCC(=O)[C@H]1[C@H](C)C[C@H]2[C@@H]3C[C@H](F)C4=CC(=O)C=C[C@]4(C)[C@@]3(F)[C@@H](O)C[C@@]21C | inactive | inactive |  | 
5 | CCCCOC(=O)C(=O)OCCCC | inactive | inactive |  | 
6 | CN1C[C@@H]2C[C@H]1CN2c1cc2c(cc1F)c(=O)c(C(=O)O)cn2C1CC1 |  |  | -0.602% [at 18.9 µM] | 19.9% [at 18.9 µM]
7 | CCOc1ccc2nc3cc(N)ccc3c(N)c2c1 | inactive | inactive |  | 
8 | CNC(=O)N(c1ccccc1)c1ccccc1 | inactive | inactive |  | 
9 | Cc1ccc(S(=O)(=O)Oc2ccc(N=Nc3ccc(-c4ccc(N=Nc5c(O)ccc6cc(S(=O)(=O)O)cc(S(=O)(=O)O)c56)c(C)c4)cc3C)cc2)cc1 | inactive | inactive |  | 
10 | CC(C)(C)C1CCCCC1O (stereo unspecified) | inactive | inactive |  | 
11 | O=c1c(O)c(-c2ccc(O)cc2)oc2cc(O)cc(O)c12 | inactive | inactive |  | 
12 | Nc1ccccc1S(=O)(=O)c1ccccc1 | inactive | inactive |  | 
13 | CC(C)=CC(=O)C=C(C)C | inactive | inactive |  | 
14 | Oc1ccc2c(c1)Cc1ccccc1-2 | inactive | inactive |  | 
15 | NS(=O)(=O)c1cc2c(cc1Cl)NC(C(Cl)Cl)NS2(=O)=O (stereo unspecified) | inactive | inactive |  | 
16 | Cc1cc(N)c(S(=O)(=O)O)cc1Cl | inactive | inactive |  | 
17 | COc1cc(S(=O)(=O)Nc2ccccc2)c(OC)cc1N | inactive | inactive |  | 
18 | C=CCOC(=O)CCC1CCCCC1 | inactive | inactive |  | 
19 | CCCCCCCCCCCCCC(=O)O | inactive | inactive |  | 
20 | CCCCCCCCCC(=O)OCC | inactive | inactive |  | 
21 | CCCCCCCCCCCCCCCCCCOCCO |  |  | -9.04% [at 18.9 µM] | -6.34% [at 18.9 µM]
22 | C=CCOC(=O)CCCCCCCC | inactive | inactive |  | 
23 | COCCOC(=O)C1=C(C)NC(C)=C(C(=O)OC/C=C/c2ccccc2)C1c1cccc([N+](=O)[O-])c1 (stereo unspecified) | inactive | inactive |  | 
24 | O=C(O)COc1nn(Cc2ccccc2)c2ccccc12 | inactive | inactive |  | 
25 | CCCCCCCCCO | inactive | inactive |  | 
26 | CC1OC(=O)C(C)OC1=O (stereo unspecified) | inactive | inactive |  | 
27 | O=C(/C=C/c1ccc(O)c(O)c1)O[C@@H](C(=O)O)[C@@H](OC(=O)/C=C/c1ccc(O)c(O)c1)C(=O)O | inactive | inactive |  | 

Row | SMILES | Potency [1] | Potency [2] | viability change, negative = cytotoxic [1] | activity change, negative = cytotoxicity [2]
28 | CN(C)C(C)(C)CO | inactive | inactive |  | 
29 | Cc1cc(N)n(-c2ccccc2)n1 | inactive | inactive |  | 
30 | c1ccc2c(c1)Oc1ccccc1S2 | inactive | inactive |  | 
31 | CC(O)COC(C)(C)C (stereo unspecified) | inactive | inactive |  | 
32 | CC(=O)CC/C=C(\C)CC/C=C(\C)CC/C=C(\C)CCC=C(C)C | inactive | inactive |  | 
33 | NC(=O)NNC(N)=O | inactive | inactive |  | 
34 | CCOC(=O)c1c(C)n(C)c2ccc(O)cc12 | inactive | inactive |  | 
35 | CCOC(=O)c1ccccc1O | inactive | inactive |  | 
36 | CC(=O)c1ccc2c(c1)CCCC2 | inactive | inactive |  | 
37 | CCO[Si](CC)(OCC)OCC | inactive | inactive |  | 
38 | O=C1c2ccccc2C(=O)C1c1ccc2ccccc2n1 | inactive | inactive |  | 
39 | O=CNc1ccccc1 | inactive | inactive |  | 
40 | CCCCCCCCOC(=O)CCCCCCCCC(=O)OCCCCCCCC | inactive | inactive |  | 
41 | CC(=O)OC(C)OC(=O)C(C)c1ccc(-c2ccccc2)c(F)c1 (stereo unspecified) | inactive | inactive |  | 
42 | CCC(C)=O | inactive | inactive |  | 
43 | Oc1ccc(Cc2ccccc2)cc1 | inactive | inactive |  | 
44 | CN(C)CCN1CCN(c2cccc(Cl)c2)C1=O | inactive | inactive |  | 
45 | Nc1ncnc2nc[nH]c12 | inactive | inactive |  | 
46 | CC[C@@]1(c2ccccc2)NC(=O)N(C)C1=O | inactive | inactive |  | 
47 | O=S(=O)(O)c1cc(O)ccc1O | inactive | inactive |  | 
48 | Cc1ncc[nH]1 | inactive | inactive |  | 
49 | O=S1(=O)CC(Cl)(Cl)C(Cl)(Cl)C1 | 15.4 µM (active) | 34.4 µM (active) |  | 
50 | Nc1nc(N)c(-c2ccccc2)s1 | inactive | inactive |  | 
51 | N[C@H](C(=O)O)[C@@H](O)c1ccc(O)c(O)c1 | inactive | inactive |  | 
52 | O=C1CC[C@H](C(=O)N2CCCCC2)N1 | inactive | inactive |  | 
53 | COc1cc(Cl)c(OC)cc1N | inactive | inactive |  | 

Reference: PubChem BioAssay (Tox21)
